Results filed as inconclusive are left out. Activity calls are given as the source filed them. The calls were made as follows, unless noted: active = hit-call score of the fitted dose curve at least 0.9, where 1 is the maximum; inactive = score below 0.9.
Assays:
[1] = ATG_NFI_CIS: Attagene CIS-FACTORIAL HepG2 Assay for human Nuclear Factor I (NFI) (AID 2282989); settings: HepG2 cis-regulatory reporter, NFI response element transcription; actives raise or lower the signal
In short: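 Multiplexed cis-reporter system in human HepG2 cells reports native TF activity as reporter mRNA induction 24 h post-dose. Fragments labelled with 6-FAM, HpaI-digested and resolved by capillary electrophoresis; activity fitted both directions versus DMSO.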

[2] = molecular target: Myc proto-oncogene protein (Homo sapiens) (UniProt P01106); test: ATG_Myc_CIS: Attagene CIS-FACTORIAL HepG2 Assay for human Myelocytomatosis (Myc) Proto-Oncogene Transcription Factor (AID 2282990); settings: HepG2, Attagene cis-reporter transcription factor activity; actives raise or lower the signal
Sequence of Myc proto-oncogene protein (Homo sapiens) (P01106 whole entry, looked up, the tested form may be a part): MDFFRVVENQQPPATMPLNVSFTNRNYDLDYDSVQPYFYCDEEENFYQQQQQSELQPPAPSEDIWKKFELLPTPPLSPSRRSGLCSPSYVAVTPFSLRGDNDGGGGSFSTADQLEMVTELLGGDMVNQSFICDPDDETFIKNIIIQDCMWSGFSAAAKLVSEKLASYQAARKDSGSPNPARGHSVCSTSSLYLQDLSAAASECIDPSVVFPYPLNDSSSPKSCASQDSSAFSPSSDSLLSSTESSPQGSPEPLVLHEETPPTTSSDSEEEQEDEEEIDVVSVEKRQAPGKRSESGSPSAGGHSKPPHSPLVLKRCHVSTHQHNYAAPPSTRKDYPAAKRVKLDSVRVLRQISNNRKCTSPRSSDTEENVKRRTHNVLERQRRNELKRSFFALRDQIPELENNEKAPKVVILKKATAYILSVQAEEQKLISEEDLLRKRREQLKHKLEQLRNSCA
In short: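 After 24 h chemical treatment of HepG2 cells carrying multiplexed cis-regulated reporter constructs, reporter transcripts quantified by RT-PCR and capillary electrophoresis of fluorescent fragments. Gain or loss fitted against DMSO baseline.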

[3] = ATG_NF_kB_CIS: Attagene CIS-FACTORIAL HepG2 Assay for human Nuclear Factor Kappa B (NF-kB) (AID 2282991); settings: HepG2 Attagene cis-factorial NF-kB reporter mRNA; actives raise or lower the signal
In short: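 HepG2, transient multi-reporter transfection, cis promoter elements (endogenous TFs). 24 h exposure. Total RNA → RT → PCR → 6-FAM label → HpaI → CE. Gain/loss vs DMSO.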

[4] = ATG_NRF2_ARE_CIS: Attagene CIS-FACTORIAL HepG2 Assay for human Nuclear Factor Erythroid 2 Related Factor 2 (NFR2) response to Antioxidant Response Elements (ARE) (AID 2282992); settings: HepG2 Attagene ARE/NRF2 reporter, transcription factor activity; actives raise or lower the signal;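 as to AC50: reporter mRNA level measured by RT-PCR and capillary electrophoresis fluorescence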
In short: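 Endogenous transcription factor activity in human liver HepG2 cells is tracked via a cis-element-driven reporter within a multiplexed set. mRNA induction is read by RT-PCR and capillary electrophoresis after 24 h, with DMSO as baseline.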

[5] = ATG_Oct_MLP_CIS: Attagene CIS-FACTORIAL HepG2 Assay for human Octamer-Binding Transcription Factor (Oct) (AID 2282993); settings: HepG2 Attagene cis-factorial Oct reporter, mRNA; actives raise or lower the signal
In short: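 After 24 h compound exposure, transfected HepG2 cells were lysed for total RNA; reporter-specific cDNA was PCR-amplified, fluorescently labelled and sized by capillary electrophoresis. Bidirectional curve fitting used DMSO as baseline.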

[6] = BSK_3C_TissueFactor: BioMAP Diversity Plus: 3C Assay for Tissue Factor Biomarker Activity (AID 2282997); settings: BioMAP 3C HUVEC, tissue factor biomarker readout; actives raise or lower the signal
In short: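 Readout: Tissue Factor ELISA. Cells: human primary umbilical vein endothelium. Time: 24 h after dosing. Analysis: bidirectional fit, DMSO baseline.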

[7] = BSK_3C_uPAR: BioMAP Diversity Plus: 3C Assay for Urokinase-type plasminogen activator receptor (uPAR) Biomarker Activity (AID 2282998); settings: BioMAP 3C HUVEC, uPAR biomarker ELISA; actives raise or lower the signal
In short: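 Values derive from bidirectional curve fitting relative to DMSO, which served as baseline of activity. uPAR was measured by ELISA in human umbilical vein endothelial primary cultures 24 h after compound addition.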

[8] = BSK_3C_VCAM1: BioMAP Diversity Plus: 3C Assay for Vascular cell adhesion molecule 1 (VCAM1) Biomarker Activity (AID 2282999); settings: BioMAP 3C HUVEC, VCAM1 ELISA, cytokine-stimulated; actives raise or lower the signal
In short: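 Activity fitted in both directions relative to DMSO, with ELISA measurement of the surface marker on primary HUVEC (3C) at 24 h post-treatment; parallel SRB staining (0.1% SRB, TCA-fixed, 560 nm) flagged overt cytotoxicity.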

[9] = BSK_4H_Eotaxin3: BioMAP Diversity Plus: 4H Assay for Eotaxin 3 Biomarker Activity (AID 2283000); settings: primary human endothelial cells (HUVEC); actives raise or lower the signal;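 also: CCL26 protein level quantified by ELISA in parallel with SRB cytotoxicity check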
In short: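 HUVEC, 24 h post-dose, ELISA for Eotaxin-3/CCL26. Gain or loss of signal fitted bidirectionally vs DMSO baseline.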

[10] = molecular target: human Peroxisome Proliferator-activated Receptor alpha (PPARa), PPARA (gene 5465) (UniProt Q07869); test: ATG_PPARa_TRANS: Attagene TRANS-FACTORIAL HepG2 Assay for human Peroxisome Proliferator-activated Receptor alpha (PPARa) (AID 2283001; active = hit-call score of the fitted dose curve at least 0.9, where 1 is the maximum;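 as to AC50: potency for gain of reporter signal over DMSO so agonist or activator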)
Sequence of human Peroxisome Proliferator-activated Receptor alpha (PPARa), PPARA (gene 5465) (Q07869 whole entry, looked up, the tested form may be a part): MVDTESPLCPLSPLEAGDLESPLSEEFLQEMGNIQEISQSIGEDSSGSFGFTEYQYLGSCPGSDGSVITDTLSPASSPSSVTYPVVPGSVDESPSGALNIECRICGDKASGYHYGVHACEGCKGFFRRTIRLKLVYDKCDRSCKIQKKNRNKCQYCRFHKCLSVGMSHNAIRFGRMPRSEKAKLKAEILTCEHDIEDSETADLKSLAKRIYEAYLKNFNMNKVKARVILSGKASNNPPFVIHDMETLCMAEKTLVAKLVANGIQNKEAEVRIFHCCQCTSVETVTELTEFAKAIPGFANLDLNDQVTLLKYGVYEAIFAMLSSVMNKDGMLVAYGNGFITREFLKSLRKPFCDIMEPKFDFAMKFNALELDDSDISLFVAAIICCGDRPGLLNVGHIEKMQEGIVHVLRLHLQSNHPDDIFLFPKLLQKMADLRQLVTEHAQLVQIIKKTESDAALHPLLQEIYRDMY
In short: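 Reporter transcripts quantified by RT-PCR plus capillary electrophoresis after 24 h treatment, fitted upward relative to DMSO. Cells: human HepG2 transiently carrying multiple GAL4-UAS reporter units driven by NR-Gal4 chimeras.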

[11] = read-out: Intercellular Adhesion Molecule 1 (ICAM1), ICAM1 (gene 3383); test: BSK_3C_ICAM1: BioMAP Diversity Plus: 3C Assay for Intercellular Adhesion Molecule 1 (ICAM1) Biomarker Activity (AID 2283003); settings: primary human endothelial cells (HUVEC); actives raise or lower the signal
In short: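 Chemicals are dosed onto primary human umbilical vein endothelium (3C system). After 24 h, ICAM-1 is measured by ELISA, and responses are fitted bidirectionally relative to DMSO.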

[12] = BSK_3C_Proliferation: Cell Proliferation Assessment in the BioMAP Diversity Plus: 3C Assay (AID 2283006); settings: primary human endothelial cells (HUVEC);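 as to AC50: potency may reflect either rise or fall in cell number versus DMSO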
In short: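 Cells (human umbilical vein endothelial, sub-confluent) receive test chemical; after 48 h they are fixed in 10% trichloroacetic acid, stained with 0.1% SRB and read at 560 nm. Activity is referenced to DMSO, fitting increases and decreases.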

[13] = molecular target: Peroxisome proliferator-activated receptor gamma (Homo sapiens) (UniProt P37231); test: ATG_PPARg_TRANS: Attagene TRANS-FACTORIAL HepG2 Assay for human Peroxisome Proliferator-activated Receptor-gamma (PPARg) (AID 2283007; active = hit-call score of the fitted dose curve at least 0.9, where 1 is the maximum)
Sequence of Peroxisome proliferator-activated receptor gamma (Homo sapiens) (P37231 whole entry, looked up): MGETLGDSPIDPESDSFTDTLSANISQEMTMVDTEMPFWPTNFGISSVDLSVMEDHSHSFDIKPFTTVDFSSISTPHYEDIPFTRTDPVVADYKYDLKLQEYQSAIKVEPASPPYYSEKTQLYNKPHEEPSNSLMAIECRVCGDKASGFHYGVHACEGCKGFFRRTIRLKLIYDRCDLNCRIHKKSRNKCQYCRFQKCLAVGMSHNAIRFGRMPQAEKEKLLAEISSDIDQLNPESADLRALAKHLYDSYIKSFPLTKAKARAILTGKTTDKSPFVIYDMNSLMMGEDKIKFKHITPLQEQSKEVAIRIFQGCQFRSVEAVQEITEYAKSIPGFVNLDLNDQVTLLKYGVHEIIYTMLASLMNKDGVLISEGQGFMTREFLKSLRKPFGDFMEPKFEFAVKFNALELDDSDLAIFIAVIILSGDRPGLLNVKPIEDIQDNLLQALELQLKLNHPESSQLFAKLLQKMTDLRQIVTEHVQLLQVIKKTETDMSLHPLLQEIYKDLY
In short: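 Multiplexed reporter transcription units in HepG2, 24 h dosing, reporter transcripts quantified by fluorescent RT-PCR and capillary electrophoresis. Increase over DMSO scored.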

[14] = molecular target: Cellular tumor antigen p53 (Homo sapiens) (UniProt P04637); test: ATG_p53_CIS: Attagene CIS-FACTORIAL HepG2 Assay for human p53 Transcription Factor (AID 2282994); settings: HepG2 p53 cis-element reporter, Attagene mRNA; actives raise or lower the signal
Sequence of Cellular tumor antigen p53 (Homo sapiens) (P04637 whole entry, looked up, the tested form may be a part): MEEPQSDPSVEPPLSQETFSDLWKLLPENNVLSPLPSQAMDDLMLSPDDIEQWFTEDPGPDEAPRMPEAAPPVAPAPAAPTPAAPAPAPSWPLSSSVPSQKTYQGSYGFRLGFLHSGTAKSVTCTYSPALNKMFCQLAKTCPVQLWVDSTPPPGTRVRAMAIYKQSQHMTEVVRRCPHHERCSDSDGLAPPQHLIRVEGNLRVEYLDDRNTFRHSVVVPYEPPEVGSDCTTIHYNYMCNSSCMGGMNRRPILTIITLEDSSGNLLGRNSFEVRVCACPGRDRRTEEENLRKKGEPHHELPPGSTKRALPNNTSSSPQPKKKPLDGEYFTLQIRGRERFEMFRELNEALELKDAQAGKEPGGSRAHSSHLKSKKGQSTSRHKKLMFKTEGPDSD
In short: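 Steps: transfect HepG2 with multiplexed cis reporter constructs; dose chemicals 24 h; extract RNA, reverse-transcribe, PCR-amplify reporter sequences; FAM-label, HpaI-digest, resolve fragments by CE. Activity fitted both directions relative to DMSO.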

[15] = molecular target: Retinoic acid receptor alpha (Homo sapiens) (UniProt P10276); test: ATG_RARa_TRANS: Attagene TRANS-FACTORIAL HepG2 Assay for human Retinoic Acid Receptor alpha (RARa) (AID 2283005; active = hit-call score of the fitted dose curve at least 0.9, where 1 is the maximum)
Sequence of Retinoic acid receptor alpha (Homo sapiens) (P10276 whole entry, looked up, the tested form may be a part): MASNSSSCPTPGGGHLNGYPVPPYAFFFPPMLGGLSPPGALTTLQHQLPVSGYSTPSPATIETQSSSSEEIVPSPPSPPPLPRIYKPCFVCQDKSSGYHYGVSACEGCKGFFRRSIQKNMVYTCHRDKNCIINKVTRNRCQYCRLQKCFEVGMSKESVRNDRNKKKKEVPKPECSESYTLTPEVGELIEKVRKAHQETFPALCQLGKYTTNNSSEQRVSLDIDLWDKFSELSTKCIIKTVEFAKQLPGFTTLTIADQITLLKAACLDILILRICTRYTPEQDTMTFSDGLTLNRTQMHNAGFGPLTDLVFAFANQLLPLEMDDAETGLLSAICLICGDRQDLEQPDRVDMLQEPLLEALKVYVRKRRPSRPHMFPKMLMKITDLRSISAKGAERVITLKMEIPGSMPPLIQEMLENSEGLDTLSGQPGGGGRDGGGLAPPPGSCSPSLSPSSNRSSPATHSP
In short: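 Reporter transcripts, measured by RT-PCR with fluorescent labeling and capillary electrophoresis after 24 h dosing, reflect activity of an exogenous human RARa–GAL4 fusion in transiently transfected HepG2. Fitted for increase relative to DMSO.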

[16] = molecular target: Nuclear receptor subfamily 1 group I member 2 (Homo sapiens) (UniProt O75469); test: ATG_PXR_TRANS: Attagene TRANS-FACTORIAL HepG2 Assay for human Pregnane X Receptor (PXR) (AID 2283008; active = hit-call score of the fitted dose curve at least 0.9, where 1 is the maximum)
Sequence of Nuclear receptor subfamily 1 group I member 2 (Homo sapiens) (O75469 whole entry, looked up, the tested form may be a part): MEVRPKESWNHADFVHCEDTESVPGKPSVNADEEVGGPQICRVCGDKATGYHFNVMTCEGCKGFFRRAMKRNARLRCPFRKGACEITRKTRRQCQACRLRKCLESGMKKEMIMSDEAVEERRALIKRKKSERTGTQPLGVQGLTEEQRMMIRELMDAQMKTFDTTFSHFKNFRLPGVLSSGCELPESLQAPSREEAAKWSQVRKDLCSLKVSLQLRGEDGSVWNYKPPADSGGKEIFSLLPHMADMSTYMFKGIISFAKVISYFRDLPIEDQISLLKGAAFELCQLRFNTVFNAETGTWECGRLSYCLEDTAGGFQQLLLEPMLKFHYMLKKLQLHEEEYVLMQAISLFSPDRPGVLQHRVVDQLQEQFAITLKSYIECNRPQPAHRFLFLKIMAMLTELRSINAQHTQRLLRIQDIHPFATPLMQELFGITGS
In short: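 HepG2 transfected (FuGene 6) with GAL4-UAS reporter units + PXR-Gal4 chimera; dosed 24 h. Total RNA → oligo(dT) RT → PCR → 6-FAM primer extension → HpaI cut → CE. Gain-of-signal vs DMSO.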

[17] = molecular target: human Retinoic Acid Receptor gamma (RARg), RARG (gene 5916) (UniProt P13631); test: ATG_RARg_TRANS: Attagene TRANS-FACTORIAL HepG2 Assay for human Retinoic Acid Receptor gamma (RARg) (AID 2283009; active = hit-call score of the fitted dose curve at least 0.9, where 1 is the maximum)
Sequence of human Retinoic Acid Receptor gamma (RARg), RARG (gene 5916) (P13631 whole entry, looked up, the tested form may be a part): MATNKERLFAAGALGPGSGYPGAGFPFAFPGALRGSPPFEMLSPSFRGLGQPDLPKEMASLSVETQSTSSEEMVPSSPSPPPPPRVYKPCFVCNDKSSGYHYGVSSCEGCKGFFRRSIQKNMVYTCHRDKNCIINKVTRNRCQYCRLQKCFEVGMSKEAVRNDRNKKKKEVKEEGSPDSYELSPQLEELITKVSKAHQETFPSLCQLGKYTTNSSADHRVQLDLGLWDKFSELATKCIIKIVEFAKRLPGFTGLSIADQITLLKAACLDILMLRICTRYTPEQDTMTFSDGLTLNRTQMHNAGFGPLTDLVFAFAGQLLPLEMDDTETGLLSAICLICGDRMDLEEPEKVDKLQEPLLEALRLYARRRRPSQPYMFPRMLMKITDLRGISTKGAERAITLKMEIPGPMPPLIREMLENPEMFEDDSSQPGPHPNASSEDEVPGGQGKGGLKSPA
In short: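 TRANS format measured activity of exogenous NR-GAL4 fusion (RARg) in transfected HepG2 liver cells after 24 h dosing. Induced reporter RNA was detected by RT-PCR/capillary electrophoresis fluorescence, analysed in the positive direction against DMSO.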

[18] = molecular target: human Peroxisome Proliferator-activated Receptor delta (PPARd), PPARD (gene 5467) (UniProt Q03181); test: ATG_PPARd_TRANS: Attagene TRANS-FACTORIAL HepG2 Assay for human Peroxisome Proliferator-activated Receptor delta (PPARd) (AID 2283002; active = hit-call score of the fitted dose curve at least 0.9, where 1 is the maximum)
Sequence of human Peroxisome Proliferator-activated Receptor delta (PPARd), PPARD (gene 5467) (Q03181 whole entry, looked up, the tested form may be a part): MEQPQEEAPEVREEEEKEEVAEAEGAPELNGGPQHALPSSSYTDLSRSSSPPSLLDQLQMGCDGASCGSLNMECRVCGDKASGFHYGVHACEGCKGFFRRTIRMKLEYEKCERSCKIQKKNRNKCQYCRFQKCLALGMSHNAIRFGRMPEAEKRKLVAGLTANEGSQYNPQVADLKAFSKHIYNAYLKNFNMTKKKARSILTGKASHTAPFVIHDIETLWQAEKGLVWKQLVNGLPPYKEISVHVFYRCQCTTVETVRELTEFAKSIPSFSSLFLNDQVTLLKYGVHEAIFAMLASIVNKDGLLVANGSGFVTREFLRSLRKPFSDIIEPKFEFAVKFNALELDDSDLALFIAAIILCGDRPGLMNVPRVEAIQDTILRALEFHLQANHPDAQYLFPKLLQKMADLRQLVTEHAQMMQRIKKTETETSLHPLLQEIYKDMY
In short: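 Read-out is induced reporter mRNA, quantified by RT-PCR with fluorescent labelling and capillary electrophoresis after 24 h dosing. Cells are HepG2 transiently carrying multiple GAL4-UAS reporter units driven by exogenous NR-GAL4 chimeras; DMSO serves as baseline.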

[19] = molecular target: human RAR-related Orphan Receptor gamma (RORg), RORC (gene 6097) (UniProt P51449); test: ATG_RORg_TRANS: Attagene TRANS-FACTORIAL HepG2 Assay for human RAR-related Orphan Receptor gamma (RORg) (AID 2283011; active = hit-call score of the fitted dose curve at least 0.9, where 1 is the maximum)
Sequence of human RAR-related Orphan Receptor gamma (RORg), RORC (gene 6097) (P51449 whole entry, looked up, the tested form may be a part): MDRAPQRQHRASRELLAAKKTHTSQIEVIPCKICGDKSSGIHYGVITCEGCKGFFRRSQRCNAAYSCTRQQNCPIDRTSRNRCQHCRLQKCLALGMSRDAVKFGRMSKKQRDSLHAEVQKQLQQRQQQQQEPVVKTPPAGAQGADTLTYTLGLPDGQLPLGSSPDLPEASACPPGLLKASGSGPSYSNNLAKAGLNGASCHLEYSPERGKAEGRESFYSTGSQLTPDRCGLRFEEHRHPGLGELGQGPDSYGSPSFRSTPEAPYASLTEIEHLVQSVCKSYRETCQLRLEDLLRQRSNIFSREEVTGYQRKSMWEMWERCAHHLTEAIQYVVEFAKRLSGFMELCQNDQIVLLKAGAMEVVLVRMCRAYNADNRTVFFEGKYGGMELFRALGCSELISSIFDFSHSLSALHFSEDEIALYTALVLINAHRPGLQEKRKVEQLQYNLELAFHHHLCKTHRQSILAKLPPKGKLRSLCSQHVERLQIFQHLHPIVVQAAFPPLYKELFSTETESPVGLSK
In short: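 Readout: reporter transcript induction (RT-PCR, fluorescent primer extension, capillary electrophoresis) after 24 h compound exposure of transiently transfected HepG2 cells carrying a RORg-Gal4 chimera and GAL4-UAS reporters; DMSO served as baseline, with increasing signal fitted.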

Measured: AC50

Cc1occc(=O)c1O
not listed: [14] | [15] | [16] | [17] | [18] | [19]
inactive: all other assays above

O=C1OC(c2ccc(O)cc2)(c2ccc(O)cc2)c2ccccc21
inactive: [14] | [6] | [9] | [11] | [15] | [17]
active: [1] 22.8 µM | [3] 176 µM | [4] 177 µM | [5] 26.2 µM | [7] 14.6 µM | [8] 29.7 µM | [12] 15 µM | [16] 0.604 µM

O=C1CCCCC1
not listed: [14] | [15] | [16] | [17]
inactive: all other assays above

CCCCCCCCCCCCCCOS(=O)(=O)O
active: [10] 5.1 µM | [12] 30.1 µM | [13] 11.1 µM
not listed: [3] | [15] | [16] | [17] | [18] | [19]
inactive: all other assays above
